In PubChem BioAssay (NCI):
About 83,000 compounds went through this panel and 20% of them were active in at least one assay; those are over-represented in the sample as a whole.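 96-well plates, one dose, 48 hours. Percent growth reported; active if below 10.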 A number with no mark means an inactive call. Calls of active or inactive are those of the source.

Columns and labels:
Test in all cases: NCI-60 one-dose screen, 48 h (100 = growth as untreated, 0 = no growth, -100 = all killed)
Conditions in all cases: 10 µM unless noted
[1] = system: NCI-H23 lung
[2] = system: NCI-H226 lung
[3] = system: NCI-H322M lung
[4] = system: HOP-62 NSCLC
[5] = system: NCI-H460 lung
[6] = system: HOP-92 NSCLC
[7] = system: NCI-H522 lung
[8] = system: A549/ATCC NSCLC
[9] = system: 786-0 renal
[10] = system: COLO 205 colon
[11] = system: DU-145 prostate
[12] = system: MALME-3M melanoma
[13] = system: MDA-MB-231 breast
[14] = system: RXF 393 renal
[15] = system: SF-268 CNS
[16] = system: SF-295 CNS
[17] = system: SF-539 CNS
[18] = system: UACC-257 melanoma
[19] = system: M14 melanoma

Row | SMILES | growth [1] | growth [2] | growth [3] | growth [4] | growth [5] | growth [6] | growth [7] | growth [8] | growth [9] | growth [10] | growth [11] | growth [12] | growth [13] | growth [14] | growth [15] | growth [16] | growth [17] | growth [18] | growth [19]
1 | O=C1c2ccccc2OC=C(c2ccccc2)N1CCCCNc1ccc(S(=O)(=O)Nc2ncccn2)cc1 | 101% | 91.4% | 92.8% | 90.1% | 103% | 75.8% | 82.9% | 81.3% | 90.6% | 114% | 109% | 110% | 96.8% | 98.9% | 91% | 94% | 102% | 91.6% | 99.6%
2 | COc1ccc(CN2c3ccccc3Sc3ccccc32)cc1O | 36.6% | 71% | 33.1% | 36.3% | 10% | 50.4% | -40.4% (active) | 24.2% | 42.5% | -7.4% (active) | 17.9% | 71.9% | 41.2% | -9.86% (active) | 45.6% | 4.23% (active) | -11% (active) | 52.5% | 14.4%
3 | COc1cc(C)c(C2C(C#N)=C(N)Oc3n[nH]c(-c4cccs4)c32)cc1C(C)C (stereo not drawn) | 93.9% | 101% | 108% | 96.8% | 107% | 99.7% | 91.2% | 86.7% | 103% | 118% | 108% | 121% | 107% | 99.5% | 101% | 101% | 104% | 90.4% | 105%
4 | COc1cc2c(cc1O)CC[C@@H]1[C@@H]2CC[C@]2(C)[C@@H](NCCN(C)C)CC[C@@H]12 | -77.2% (active) | -86.2% (active) | -91.6% (active) | -76.3% (active) | -84.7% (active) | -81.7% (active) | -94.3% (active) | -81.6% (active) | -84.3% (active) | -71% (active) | -94.3% (active) | -72.5% (active) | -82.6% (active) | -95.7% (active) | -78.8% (active) | -88.5% (active) | -86.5% (active) | -84.9% (active) | -63.7% (active)
5 | CCOc1ccc(-n2nc(C(=O)Nc3cc(OC)c(OC)c(OC)c3)nc2-c2cc(OC)c(OC)c(OC)c2)cc1 | 85% | 78.1% | 89.2% | 95.7% | 92.1% | 69.9% | 65.9% | 86.9% | 77.1% | 80.3% | 99.1% | 85.2% | 50.5% | 83.8% | 92.1% | 95.9% | 87.8% | 93.1% | 91.5%
6 | CC/C=C\C[C@H](O)C/C=C1/C(=O)C=C[C@@]1(C)C/C=C\CCCC(=O)OC | 87.2% | 121% | 106% | 104% | 110% | 99.6% | 81.2% | 88.6% | 100% | 113% | 112% | 101% | 104% | 115% | 106% | 107% | 93.6% | 87.1% | 101%
7 | COc1ccccc1Nc1nc(-c2cc3cccc(C(F)(F)F)c3oc2=O)cs1 | 18.6% | 13.4% | 33% | 25.3% | 4.14% (active) | 26.9% | -16.5% (active) | 17.1% | 20.8% | -50.3% (active) | 7% (active) | 78.2% | 19.1% | 26.7% | 26.2% | 3.82% (active) | -32.9% (active) | 57.1% | 13.5%
8 | CC(=O)c1cc(C(=O)c2ccc3c(c2)Sc2ccccc2N3)n2ccccc12 | 24.1% | 32.5% | 24.5% | 21.8% | 2.97% (active) | 46.1% | -28.9% (active) | 10.8% | 22.5% | -55.4% (active) | 1.94% (active) | 53.1% | 17.9% | 7.01% (active) | 29.7% | 8.93% (active) | -38.3% (active) | 51.4% | 20.1%
9 | Cc1cc(N2CCSCC2)nc(NC2CCCC(Nc3ccnc4cc(Cl)ccc34)C2)n1 (stereo not drawn) | 35.1% | 18.2% | -28.8% (active) | -46.2% (active) | -11.2% (active) | -66.1% (active) | -52.5% (active) | 7.52% (active) | -91.6% (active) | -74.8% (active) | 19.7% | -86.1% (active) | -75.7% (active) | -73.7% (active) | -39.9% (active) | -78.6% (active) | -93.1% (active) | -79.3% (active) | -88.5% (active)
10 | COc1ccc(CN2c3ccccc3Oc3ccccc32)cc1F | 71.8% | 101% | 91.5% | 52.1% | 47.6% | 66.6% | -13.2% (active) | 43.7% | 79.2% | 41.7% | 95.9% | 59.2% | 53.1% | 84.5% | 84.7% | 33% | 64.7% | 58.9% | 33.6%
11 | NC(=NCCCOc1ccc(Cl)cc1)Nc1ccc(C(F)(F)F)cc1 | 33.4% | 97.5% | 34.9% | 48.3% | 18.4% | 20.9% | 42.5% | 49.4% | 53.4% | -67.1% (active) | 20.4% | -49.3% (active) | 10.1% | 71.4% | 46% | 43.9% | 48.7% | 11.7% | -47.8% (active)
12 | CCC#CC[C@H](O)C/C=C1/C(=O)C=C[C@@H]1C/C=C\CCCC(=O)OC | -13.4% (active) | -62.8% (active) | 48.1% | -8.26% (active) | -34.6% (active) | 35.8% | -90.1% (active) | 32.6% | -28.3% (active) | -23% (active) | 23% | 23.4% | 12.7% | -74.1% (active) | 23.8% | -25.6% (active) | -5.91% (active) | -6.54% (active) | 5.13% (active)
13 | NCCNc1nc(Nc2ccc(-c3nc4ccccc4[nH]3)cc2)c2cn[nH]c2n1 | 57.9% | 81.4% | 98.9% | 97.5% | 54.9% | 60.4% | 16.6% | 101% | 93% | 20.8% | 90.9% | 68% | 18.8% | 43% | 68.1% | 62.9% | -9.77% (active) | 104% | 96.1%
14 | Cc1cc(N2CCN(C)CC2)nc(NC2CCCC(Nc3ccnc4cc(Cl)ccc34)C2)n1 (stereo not drawn) | 35.9% | 5.72% (active) | -6.32% (active) | -31.2% (active) | -26.6% (active) | -69.9% (active) | -46.4% (active) | 3% (active) | -60.5% (active) | -76.1% (active) | 16.9% | -82.9% (active) | -76.4% (active) | -62.2% (active) | -2.4% (active) | -71.8% (active) | -84.3% (active) | -73.6% (active) | -86.4% (active)
15 | COc1cc(-c2nn(-c3ccc(C)cc3)cc2C(=O)O)ccc1O | 89.1% | 102% | 96.7% | 88.2% | 104% | 97.7% | 79.5% | 107% | 101% | 112% | 109% | 90% | 91.7% | 125% | 90.4% | 97.9% | 101% | 105% | 96.8%
16 | CC(=O)c1cc2c(N)c(C(=O)Nc3ccccc3)sc2nc1C | 91.5% | 92% | 50.8% | 75.1% | 15.9% | 57.6% | 66.5% | 28.4% | 77.2% | 4.95% (active) | 75.5% | 89.2% | 85.1% | 85.1% | 93.1% | 64.2% | 72.5% | 68.4% | 43.5%
17 | COc1ccc(NC(=O)c2ccc(/C=C/C(=O)c3ncc[nH]3)cc2)cc1 | 64.7% | 96.5% | 85.4% | 79.1% | 64% | 104% | 51.4% | 81.5% | 67.1% | 72.4% | 34.1% | 95.1% | 91.6% | 76.9% | 72.4% | 88.4% | 64.1% | 97.8% | 87.3%
